# Reference: publication PMC5540273 (PLoS ONE, 2017)
# Experiments:
# Details in all cases: concentration: 1 μM, replicates: in singlicate; n = 1
# YANK2 = test system: T1, YANK2
# T1 construct: gene STK32B
# YANK3 = test system: T2, YANK3
# T2 construct: gene STK32C
# YES = test system: T3, YES
# T3 construct: gene YES1
# YSK1 = test system: T4, YSK1
# T4 construct: gene STK25
# YSK4 = test system: T5, YSK4
# T5 construct: gene MAP3K19
# ZAK = test system: ZAK
# ZAP70 = test system: ZAP70
# p38-alpha = test system: T6, p38-alpha
# T6 construct: gene MAPK14
# p38-beta = test system: T7, p38-beta
# T7 construct: gene MAPK11
# p38-delta = test system: p38-delta
# 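Note: KINOMEscan kinase panel screen.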
SMILES,%Inh (YANK2) [%],%Inh (YANK3) [%],%Inh (YES) [%],%Inh (YSK1) [%],%Inh (YSK4) [%],%Inh (ZAK) [%],%Inh (ZAP70) [%],%Inh (p38-alpha) [%],%Inh (p38-beta) [%],%Inh (p38-delta) [%]
Cc1cnc(N)c(/C=C/c2cncc(C(=O)NCCc3ccc(Cl)cc3Cl)c2)c1.Cl [GSK190937],0,26,20,4,27,16,0,29,0,25
CC(C)c1ccc(O)cc1Nc1ccnc2ccc(C(F)(F)F)cc12 [GW482059],2,0,0,0,73,9,0,0,0,1
COc1cccc(C2=C(Nc3cc(Cl)c(O)c(Cl)c3)C(=O)NC2=O)c1 [SB-390767],0,4,19,0,30,0,0,0,0,39
COc1ccc(Nc2nccc(NCCNC(=O)Nc3cc(C)ccc3C)n2)cc1 [GSK1379899],0,0,0,0,4,3,0,0,0,21
Cc1ccccc1Cn1ccn2c(=O)cc(N3CCOCC3)nc12 [GSK2269905],0,7,19,16,28,0,0,0,0,7
